Bioassay records (PubChem)
Hits are enriched below; roughly 2.3% of the tested compounds scored in any of these assays.
M1 PAM = potentiates human M1 receptor response to acetylcholine. P11229. CHO-K1 hM1, Fluo-8 calcium fluorescence, ACh EC20; 0% = ACh EC20, 100% = maximal ACh. activation, % at 3 µM. 360,000 tested, 0.088% active. AID 588819; in the data active means activation above about 19%, passing the limit was not always enough
Target sequence (P11229 whole entry, looked up): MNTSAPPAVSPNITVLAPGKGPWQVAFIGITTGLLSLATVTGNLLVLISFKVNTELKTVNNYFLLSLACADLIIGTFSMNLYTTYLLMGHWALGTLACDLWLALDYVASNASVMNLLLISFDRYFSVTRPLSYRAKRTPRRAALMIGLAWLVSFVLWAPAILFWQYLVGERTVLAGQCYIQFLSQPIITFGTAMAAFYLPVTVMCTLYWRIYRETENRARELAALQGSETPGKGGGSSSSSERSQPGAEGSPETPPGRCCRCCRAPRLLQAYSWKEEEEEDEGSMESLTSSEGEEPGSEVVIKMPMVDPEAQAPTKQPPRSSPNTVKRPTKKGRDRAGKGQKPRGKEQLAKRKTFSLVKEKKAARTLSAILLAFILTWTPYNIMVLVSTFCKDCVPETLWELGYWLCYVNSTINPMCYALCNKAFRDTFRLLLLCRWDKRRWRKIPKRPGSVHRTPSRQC
CHRM1 agonist = human M1 muscarinic receptor agonism; P11229; CHO-K1 hM1, Fluo-8 calcium fluorescence, agonist mode; 0% DMSO, 100% acetylcholine EC100; activation, % at 3 µM; 360,000 tested, 0.33% active; AID 588814;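 active means activation above the run's mean compound activation plus 3 SD, cut at about 16% in these data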;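 further: peak over basal fluorescence ratio within a 140 s kinetic read after compound addition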
M1 antag = blocks human M1 muscarinic receptor; AID 588852; CHO-K1 hM1, Fluo-8 calcium fluorescence, ACh EC80 antagonist; inhibition, % at 3 µM; 360,000 tested, 1.3% active;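 active means percent inhibition above its own plate's cutoff, namely the mean of that plate's compound wells plus 3 SD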;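 further: peak over basal fluorescence ratio during 140 s after agonist addition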
M1 PAM parental = counter-screen for M1 PAMs: effect in parental CHO-K1 cells; ATP EC20, Fluo-8 calcium fluorescence; 0% at ATP EC20, 100% at ATP max; activation, % at 3 µM; 360,000 tested, 0.02% active; AID 602247;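 active means activation above the run cutoff, the mean activation of all test compounds plus 3 SD, cut at about 40% in these data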;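 further: peak over basal fluorescence ratio in a 140 s read after ATP addition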
M1 ag parental = nonselective activator or artifact in parental CHO-K1 cells; 360,000 tested, 0.48% active; AID 602248; Fluo-8 calcium fluorescence; scaled to maximal ATP response, vehicle zero; activation, % at 3 µM; in the data active means activation above about 15%;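 further: untransfected CHO-K1 host cells lacking M1 receptor as counterscreen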
CHO-K1 Ca antag = nonselective inhibitor or artifact in parental CHO-K1 cells. ATP-induced calcium, Fluo-8 fluorescence. 360,000 tested, 0.6% active. inhibition, % at 3 µM. AID 602250;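 active means inhibition above a per-plate cutoff, the plate's mean sample inhibition plus 3 SD, cut at about 24% in these data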
Of the large screens only hits and unclear results are named; the others gave an inactive call.

Cc1csc(N2C(=O)C3C4CCC(O4)C3C2=O)n1 (centres undefined)	none
CCc1ccc(Nc2n[n+](-c3ccccc3)c(-c3ccc(OCc4ccccc4)cc3)s2)cc1	none
CCc1ccc(C(C)NC(=S)NCc2ccc(F)cc2)cc1 (centres undefined)	M1 antag 40
Cc1ccc(C(=O)Nc2ccc3c(c2)nc(CCNC(=O)c2ccco2)n3C)cc1	none
CCOc1ccc(Cl)cc1C1=CC(=O)C[C@H](c2ccc(OC)cc2)C1	none
COc1ccc(N2CCN(C(=S)Nc3ccccc3)CC2)cc1	none
OCC[C@H]1C[C@@H](O)[C@H](O)[C@]2(CCc3ccccc3CO2)O1	CHRM1 agonist 18
CCN1C(=O)[C@H]2[C@@H](c3ccc(C(F)(F)F)cc3)N[C@]3(CCCN(Cc4ccc(C)cc4)C3=O)[C@H]2C1=O	none
CCn1c(-c2ccc(-c3ccccc3)cc2)c[nH]c1=S	M1 antag 48
Cc1cc(C)c(NS(=O)(=O)c2ccc3c(c2)n(C)c(=O)n3C)c(C)c1	none
Cc1cc(C)cc(OCC(O)CN2CCC(CN3C(=O)c4cccc5cccc(c45)C3=O)CC2)c1 (centres undefined)	M1 antag 47.9
COc1cccc(-n2c(SCC(=O)O)nnc2-c2cccnc2)c1	M1 antag 22.9
C[C@H]1CN([C@@H](C)CO)C(=O)CCCn2nncc2CO[C@H]1CN(C)C(=O)c1ccc2ccn(C)c2c1	none
COc1ccc2c(c1)C1(Nc3ccccc3-c3nc4ccccc4n31)C(=O)N2 (centres undefined)	M1 ag parental 37.4
CCn1ccnc1CN1CCC(CO)(CCOc2ccccc2)CC1	none
Cn1c(N2CCN(C(=O)Nc3ccc(F)cc3)CC2)nc2ccccc21	none
CCCc1ncc(C(O)(c2ccccc2)c2ccc(C)cc2)n1C (centres undefined)	M1 antag 94.6
COCCOC(=O)CSc1ncccc1-c1nc2cc(C)c(C)cc2[nH]1	none
COc1ccccc1N1CCN(C(=O)C2CCCN(S(=O)(=O)c3ccc4c(c3)CCCN4C(C)=O)C2)CC1 (centres undefined)	none
O=C(N/N=C/c1ccc2cccc(OCc3ccccc3)c2n1)c1ccc(Cl)cc1	M1 antag 34
COc1ccc(Cn2c(-c3ccc(Br)cc3)c[n+]3ccccc23)cc1	M1 antag 42
COc1cccc(-c2cnc3c(NC=O)cc(-c4ccc(N(C)C)cc4)cn23)c1	CHO-K1 Ca antag 25
Nc1ccc(-n2nncc2-c2ccc(Cl)cc2)cc1	M1 ag parental 17
CCOC(=O)C1=C[C@@H](C2CCCCC2)N(S(=O)(=O)c2ccc([N+](=O)[O-])cc2)[C@H]1c1ccccc1	CHO-K1 Ca antag 27
C=CC[C@@H](CC(=O)N[C@@H](CO)Cc1ccccc1)C(=O)NC[C@H](OC(=O)[C@@H](CC=C)Cc1ccc(F)cc1)c1ccccc1	none
CN(CC(=O)Nc1cccc(F)c1)CC(=O)N1CCCCC1	none
Cc1cccc(N(C(=O)Nc2ccc(Cl)cc2)C2=NCC(C)S2)n1 (centres undefined)	M1 ag parental 15
Cc1ccc(NC(=O)C2(C)CCN2C2Cc3ccccc3C2)cc1 (centres undefined)	none
COc1ccc(-c2coc3c(C(=O)NCc4ccc(OC)c(OC)c4)cccc23)c(C)c1	M1 antag 44.1
Cc1cc(/N=C/C=C2/N(C)c3ccccc3C2(C)C)n(CCC#N)n1	none
Cc1cc2c(cc1C)N(C(=O)CSC1=NCCS1)C(C)(C)c1ssc(=S)c1-2	M1 antag 54
Cc1cccn2c(=O)nc(SCC(=O)N3CCC(Cc4ccccc4)CC3)nc12	CHRM1 agonist 20
COc1cc2[nH]c3c(N4CCN(c5ccc(Cl)cc5)CC4)ncnc3c2cc1OC	none
CN1C[C@@H]2[C@@H]3C(=O)N(C)C(=O)[C@@H]3[C@](C)(C1=O)N2C(=O)c1ccc(Cl)c(Cl)c1	none
CCc1nc2c(OCc3ccc(Cl)cc3)cccn2c1N(C=O)Cc1ccc(OC)cc1	none
COc1ccc2cc(C(=O)C3CCCN(Cc4cccc(C)n4)C3)ccc2c1 (centres undefined)	M1 antag 59.6
COc1ccccc1CNC(=O)C(CCSC)NC(=O)c1cccc(S(=O)(=O)N2CCOCC2)c1 (centres undefined)	none
CC(C)c1nnc(SCC(=O)Nc2ccc3c(c2)OCCO3)n1C	none
N#CC1(NC(=O)COC(=O)C2=COCCO2)CCCCC1	CHRM1 agonist 24, M1 ag parental 19
OCCCCNCc1ccc(OCc2ccccc2Cl)cc1	M1 antag 44
CC(NC(=O)NCCCC(=O)O)(C(F)(F)F)C(F)(F)F	CHO-K1 Ca antag 25.0
Cn1c(SCC(=O)N2CCN(S(=O)(=O)c3ccccc3)CC2)nc2ccccc21	none
CCCC[C@H](CN[C@@H](CNC)[C@H](C)CC)NCCC12CCC(CC1)C2	none
COC(=O)c1ccccc1NC(=O)CSc1nc(N)cc(N)n1	CHO-K1 Ca antag 26
Cn1c(=O)c2c(ncn2CC(=O)Nc2ccc(N3CCOCC3)cc2)n(C)c1=O	CHO-K1 Ca antag 25.0
O=C(O)[C@@H](c1ccccc1)N1Cc2ccccc2C1=O	CHO-K1 Ca antag 30
COC(=O)CCC(=O)N1CCOCCOCCN(C(=O)CCC(=O)OC)CCOCCOCC1	none
CCCCCC(=O)NC(=S)Nc1ccc(N2CCCCC2)c(Cl)c1	none
COc1ccccc1CNc1ncc(-c2ccccc2)n1C	none
COc1ccc(Cc2c(C(C)(C)C)nc3cc(C)c(Br)c(C)n23)c(C)c1	none (no result: M1 PAM, CHRM1 agonist, M1 antag)
COc1ccccc1COCC(O)CNCCc1ccc(C(F)(F)F)cc1 (centres undefined)	M1 ag parental 16
COC(=O)c1cccc(NC(=S)Nc2ccc(Cl)c(Cl)c2)c1	CHO-K1 Ca antag 26
CC(=O)N1CCSc2ccc(S(=O)(=O)Nc3ccc(C)cc3)cc21	none
CC(C)Oc1ccc(N2CC(C(=O)Nc3ccccc3C(=O)NC3CC3)CC2=O)cc1 (centres undefined)	none
Cc1cc(NC(=O)C(C)SCC(=O)OCC(=O)Nc2c(C)cccc2C(C)C)no1 (centres undefined)	none
